esBAF inh: Bmi1 luciferase reporter increase in mESCs, primary screen, esBAF inhibitor project, mouse ES cells, Bmi1 luciferase knock-in, single point; AID 602393, 2012; reporter increase, % at 12.5 µM; 24 h; 100% = twice the neutral-well signal; 350,000 compounds, 2% hits; in the data active means activation above about 40%; inconclusive means no clear call, values can overlap the other calls;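 further: 0% = median of the plate's neutral control wells and 100% = double that signal; a rise in the Bmi1 reporter signal indicates esBAF inhibition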
Env fusion inh: inhibitors of HIV-1 Env-driven cell-cell fusion, primary screen, HeLa-JRFL effector, CEM21 target cells, luciferase | inhibition, % at 12.3 µM | 360,000 compounds, 1.1% hits;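 active means mean replicate inhibition score of at least 50 and every replicate individually at or above 50; inconclusive means only one of the two criteria met; inactive means mean below 50 and not all replicates reaching 50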;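 further: 0% = plate neutral controls and 100% = maraviroc near 300 nM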
Wnt act: Wnt/beta-catenin pathway activators, primary screen, cell-based, plate reader, single point; activation, % at 9.35 µM; Wnt/beta-catenin reporter cell assay, activator; 300,000 compounds, 1.2% hits; in the data active means activation above about 30%, passing the limit was not always enough; inconclusive means no clear call, values can overlap the other calls;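 further: 0% = neutral control wells and 100% = positive control wells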
MITF act: activators of MITF-driven TRPM1 promoter reporter, primary screen, cell-based, SK-MEL-5, luciferase, single point; SK-MEL-5 TRPM1-promoter luciferase, 24 h; % of positive control, neutral wells = 0; activation, % at 12.5 µM; 300,000 compounds, 0.75% hits;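 active means mean activation of at least 80% with every replicate also reaching 80%; inconclusive means mean reaches 80% but some replicate falls short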;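 further: 0% = neutral control wells and 100% = parthenolide positive control wells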
miR-122 sensor: miR-122 Renilla sensor signal increase in Huh7, primary screen, miR-122 inhibitor project, cell-based, single point, plate reader; Huh7 miR-122 Renilla luciferase sensor, 48 h; neutral wells = 0, positive control = 100; activation (reporter increase), % at 12.5 µM; 340,000 compounds, 0.3% hits; AID 602342, 2012;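 active means mean replicate activation score at least 90 and every replicate individually at or above 90; inconclusive means only one of the two criteria met; inactive means neither criterion met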;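 further: higher luciferase means less miR-122 activity so hits act as miR-122 inhibitors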
Starred values were filed as active, the others as inactive; ? = inconclusive; . = not tested or not shown; [ ] = another dose, or the depositor's remark. Shown are actives, neighbours in structure and some others; about 3.4% of the full set was active somewhere.

SMILES	esBAF inh	Env fusion inh	Wnt act	MITF act	miR-122 sensor
O=C(Nc1nc2ccccc2[nH]1)c1cccc([N+](=O)[O-])c1	.	-4.2	?	32.3	.
O=C(C1CCC1)N1CCc2cc(S(=O)(=O)NCc3ccco3)ccc21	9.3	.	.	10.2	176.7*
CC1CCN(c2nc3ccc(C(=O)NCCCN4CCCCC4)cc3s2)CC1	61.7*	-102.1	4.6	-52.7	-0.6
O=C1c2ccccc2C(=O)C1c1ccnc2ccccc12	-44.5	-352.6	43.4*	-34.9	-6.3
CN(C)C(=O)[C@H]1[C@H](CO)[C@H]2Cn3c(ccc(C4=CCCCC4)c3=O)[C@@H]1N2Cc1ccncc1	-4.3	.	.	.	.
C[C@H]1CCCCO[C@H](CN(C)C(=O)Nc2cccc3ccccc23)[C@@H](C)CN([C@@H](C)CO)C(=O)c2cc(NC(=O)NC3CCCCC3)ccc2O1	4.8	61.4*[16.7 µM]	.	.	-6.5[16.7 µM]
O=C(c1ccc(-c2ccccc2Cl)o1)N1CCCC(C(F)(F)F)C1 (stereo unspecified)	50.9*	.	-2.9	?	3.0
COc1cc(C)ccc1OCCCOc1ccccc1Br	51.6*	.	9.9	60.3	-0.6
Cc1cc(C=C2C(=O)c3ccccc3C2=O)c(C)n1C	-8.0	-40.8	62.9*	7.8	-4.8
CCn1c2ccccc2c2cc(NC(=O)C(=O)N3CCOCC3)ccc21	70.8*	-14.7	-1.3	69.6	6.0
Cc1cccc(OCCCn2c(=O)oc3ccccc32)c1	48.3*	-1.8	15.2	70.4	-2.5
O=C(CNC(=O)c1cccc(-n2cccc2)c1)Nc1ccccc1Br	-5.7	69.8*	-5.3	.	-2.1
O=C(NCCN1CCOCC1)c1cc(-c2ccccc2)on1	19.4	-79.9	47.3*	7.2	.
COc1ccc(-c2c(C)nc3c(-c4ccsc4)cnn3c2N)cc1	10.0	-177.9	28.7	94.1*	-2.7
O=C(O)c1ccc(/C=C2\CCCc3c2nc2ccccc2c3C(=O)O)cc1	-1.6	4.8	-0.4	-7.5	1.8
COc1ccc2cc3c(N)c(C(=O)NCc4ccco4)sc3nc2c1	72.3*	-440.6	.	64.9	-1.8
CN1[C@H](C(=O)NCc2ccccn2)[C@@H](CO)[C@@H]2Cn3c(ccc(-c4cccc(F)c4)c3=O)[C@@H]21	-4.9	-59.8[16.7 µM]	.	.	.
COc1ccc(NC(=O)c2c(NC(=O)CCC(=O)O)sc(-c3ccccc3)c2C)cc1	.	15.5	34.1*	2.3	.
COc1ccc(Nc2nc(CC(C)=O)ns2)cc1	56.9*	.	.	40.3	.
O=C(NCCc1ccccc1)c1cccc([N+](=O)[O-])c1	56.3*	-21.6	.	94.4*	-2.6
O=C(/C=C\Nc1ccc2c(c1)OCO2)c1ccc2c(c1)OCO2	.	-176.4	33.9*	13.3	.
O=c1oc2ccccc2cc1-c1nnc(NCc2ccco2)s1	3.4	-358.6	72.0*	.	2.8
COc1ccc(S(=O)(=O)N(C)C[C@H]2Oc3ccc(NS(=O)(=O)c4ccc(F)cc4)cc3C(=O)N([C@@H](C)CO)C[C@@H]2C)cc1	3.2	-10.4[16.7 µM]	.	.	5.0[16.7 µM]
CN1CCN(C(=O)/C=C/c2ccc3c(c2)OCO3)CC1	.	0.9	0.4	4.9	.
Cc1ccc2ccc(S(=O)(=O)NCc3ccco3)cc2c1	5.4	8.3	-0.2	9.8	69.5
SMILES	esBAF inh	Env fusion inh	Wnt act	MITF act	miR-122 sensor
COC(=O)[C@]12C[C@H](CC(=O)N3CCN(C(=O)C4CC4)CC3)C(=O)N(CCC3=CCCCC3)C1=C[C@H](C(C)(C)C)O[C@@H]2C	.	56.8*	-2.2	.	.
COc1ccc(-n2cc(-c3ccc(C)cc3)[n+]3c2SCC3)cc1	.	117.6*	.	-69.1	.
CCCCOC(=O)c1[nH]c2c(c1C)C(=O)CC(c1cc(OC)c(OC)c(OC)c1)C2 (stereo unspecified)	-42.2	63.9*	-6.5	.	-14.4
C[C@H](CO)N1C[C@H](C)[C@H](CN(C)Cc2ccc(C(F)(F)F)cc2)Oc2ccc(NS(=O)(=O)c3cccs3)cc2CC1=O	-3.6	3.0[16.7 µM]	.	.	1.7[16.7 µM]
C[C@H]1CCCCO[C@H](CN(C)C(=O)CCCN(C)C)[C@@H](C)CN([C@@H](C)CO)C(=O)c2cc(NC(=O)c3ccncc3)ccc2O1	1.9	10.4[16.7 µM]	.	.	4.7[16.7 µM]
COC(=O)c1ccc(CN2C(=O)NC3(CCC(C)CC3)C2=O)o1 (stereo unspecified)	1.5	.	-0.8	.	4.3
COc1ccc(CNC(=O)c2cccc(N3CCCC3=O)c2)cc1	0.1	-51.4	-5.3	-5.7	-0.8
CC(=O)Nc1ccc2c(c1)C(=O)N(C)[C@H]1CC[C@@H](CC(=O)NCc3ccccc3)O[C@H]1CO2	-4.0	1.1[16.7 µM]	.	.	8.0[16.7 µM]
Cc1ccccc1CSCc1nc(N)nc(Nc2ccccc2C)n1	32.4	-18.2	6.2	47.5	0.8
COc1ccc(C#CC2=CC(=O)CC(C)(C)C2)cc1	44.9*	27.0	8.4	.	-3.6
C[C@@H]1CCCCO[C@@H](CN(C)C(=O)Nc2cccc3ccccc23)[C@@H](C)CN([C@@H](C)CO)C(=O)c2cc(NC(=O)Nc3ccc(C(F)(F)F)cc3)ccc2O1	.	-4.0[16.7 µM]	.	.	.
O=C(Nc1ccc(Cl)cc1)N[C@H]1CC[C@@H](CCn2cc(Cc3ccccc3)nn2)O[C@H]1CO	-1.0	13.2[16.7 µM]	.	.	.
COc1ccc(NC(=O)c2ccccc2)cc1	21.4	-28.2	28.1	108.1*	-3.9
Cc1ccc(/C=C/c2nnc(-c3cccc(C)c3)o2)cc1	52.8*	.	17.4	7.5	2.7
CN1[C@@H]2c3ccc(-c4ccccc4)c(=O)n3C[C@H]1[C@H](CO)[C@H]2C(=O)Nc1nccs1	0.4	.	.	.	-1.2[16.7 µM]
Cc1ccc(S(=O)(=O)Nc2cccc(-c3ccc(N4CCCCCC4)nn3)c2)cc1C	46.3*	-64.1	13.1	57.8	.
COc1ccc(NC(=O)Nc2ccc3c(c2)C(=O)N([C@@H](C)CO)C[C@H](C)[C@H](CN(C)Cc2ccncc2)OCCCC[C@@H](C)O3)cc1	0.8	2.5[16.7 µM]	.	.	5.6[16.7 µM]
Cc1nn(-c2ccc(F)cc2)c2sc(C(=O)N3CCCCCC3)cc12	63.7*	.	.	50.1	-5.0
COc1ccccc1NC(=O)N[C@H]1C=C[C@H](CC(=O)N[C@H](C)c2ccccc2)O[C@@H]1CO	2.7	14.2[16.7 µM]	.	.	.
CC(=O)Oc1ccccc1/C=C/c1nc2ccccc2c(=O)o1	-28.1	23.5	-1.0	-26.6	10.2
O=[N+]([O-])c1cccnc1NCCc1c[nH]c2ccccc12	?	-53.5	29.9	64.2	4.8
O=C(C[C@H]1C=C[C@H](NC(=O)NC2CCCCC2)[C@@H](CO)O1)NCc1ccccc1	2.7	3.4[16.7 µM]	.	.	-1.4[16.7 µM]
CCN(CC)c1ccc(NC(=O)CCCCC(=O)Nc2ccc(N(CC)CC)cc2)cc1	-45.2	61.2*	0.0	-27.0	-6.3
C[C@@H]1CN([C@H](C)CO)S(=O)(=O)c2ccc(C#Cc3ccccn3)cc2O[C@H]1CN(C)C(=O)C1CC1	-9.1	-4.0[16.7 µM]	.	.	-2.0[16.7 µM]
O=C(Nc1ccc2c(c1)ncn2C1CCCCC1)c1ccco1	?	-77.7	44.5*	.	1.3
O=C(NCC1CC1(Cl)Cl)Nc1ccc(Cl)c(Cl)c1 (stereo unspecified)	31.8	4.0	6.3	52.0	36.3
CCOC(=O)N1CCN(C(=O)C[C@H]2C[C@@]3(C(=O)OC)C(=C[C@H](C(C)(C)C)O[C@@H]3C)N(CCC3=CCCCC3)C2=O)CC1	.	97.7*	-4.7	.	.
Cc1nn(-c2ccccc2)c(N)c1N=Nc1ccc(Cl)cc1	80.2*	-34.5	-3.3	22.6	2.9
COc1cccc(-c2cc(C(=O)N3C(C)CCCC3C)no2)c1 (stereo unspecified)	49.1*	-137.1	.	?	4.6
COc1ccc(C2=Cc3ccc(OC(C)=O)cc3OC2)cc1	78.3*	-126.9	13.7	103.5*	.
